“And” between values parts separate entries of the source, which are not always exact repeats. Equal values may be shown once. For some assays here: Potency and affinity values are given separately. The source made the active and inactive calls. Cut-off read from the data, not from the text of the source, unless noted: active = parasite load remaining mostly below about 12% (no sharp cut-off); inactive = mostly above about 10%.

6 compounds from PubChem BioAssay can be followed below.

Assay [1] in a line: blockers of polyQ-driven CASP3 activation – cell-based (AID 1583). The note with it: polyglutamine-induced caspase-3 activation, cell assay; stronger effect = higher value;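 tested at 10 µM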.
A short description of assay [2]: yeast 75Q aggregation reduction – 75Q-TubU reporter (AID 1593). The note with it: Yeast 75Q polyglutamine aggregation reporter.
A short description of assay [3]: restoration of touch response, mutant HTT neurons – whole organism, C. elegans mechanosensory neurons, N-terminal huntingtin (AID 1599). The conditions noted are these: C. elegans polyQ-huntingtin mechanosensory neurons, stronger effect = higher value.
Assay [4] is described as follows: blockers of cytochrome c efflux from mitochondria – biochemical, purified mitochondria (AID 1603).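 Note: mouse liver mitochondria challenged with calcium chloride; signal normalized to the plate average as 100%.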 The note with it: stronger effect = lower value.
Assay [5] in a line: polyglutamine aggregate formation blockers (AID 1604). The conditions noted are these: polyglutamine-induced protein aggregation inhibition assay; stronger effect = higher value; tested at 2.5 µM.
A short description of assay [6]: glutamate transport activators, MN-1 cells, MN-1 cell line (AID 1612).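 Note: tested at 1 µM final; 0% = mean of DMSO vehicle wells on each plate; positive means more glutamate uptake than control and negative means less.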 The note with it: MN-1 motor neuron cells, stronger effect = higher value.
A short description of assay [7]: 75Q-TubH aggregate inhibition, S. cerevisiae, yeast (AID 1616). The conditions noted are these: S. cerevisiae 75Q-TubH polyglutamine aggregation suppression; stronger effect = higher value.
Assay [8] is described as follows: P. berghei load reduction in hepatocytes – cell-based, HepG2, luciferase luminescence, HepG2 viability, primary screen (AID 624349).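 Note: 100% = mean of DMSO negative control wells on the same plate.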 The conditions noted are these: P. berghei liver stage in HepG2, luciferase luminescence, concentration not given here; parasite load remaining: stronger effect = lower value; viability: measured here: HepG2 viability without parasites.
Assay [9] in a line: EMT-state selective cytotoxicity in co-culture – imaging, PC-3E GFP, TEM4-18 mCherry, primary screen (AID 1345086;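 active = compounds killing one labelled cell type while sparing the other, by normalised counts and ratio limits, not self-fluorescent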;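 for all read-outs here: cells exposed to compound for 72 h before imaging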;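 for red/green cell ratio (normalised): normalised mesenchymal count divided by normalised epithelial count so high means epithelial killing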). The note with it: PC-3E GFP / TEM4-18 mCherry co-culture, imaging cell counts, at 1 µM; for red/green cell ratio (normalised): actives lie on both sides, counts scaled to control wells, 1 = unselective.
Assay [10] in a line: viability loss with induced miR-34 in A549 – imaging, A549 dox-inducible miR-34, nuclei and caspase counts, primary screen (AID 1347080;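 active = compounds whose cell count with miR-34 switched on is under 0.7 times the count with it off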). The conditions noted are these: A549 miR-34 inducible, Hoechst nuclei count, 48 h.
Assay [11] in a line: GFP-Q80 aggregate reduction, neuronal-like cells, cell-based, NGF-treated PC12, GFPQ80 (AID 1614).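 Note: lower means fewer inclusions and 0 means no inclusions at all.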 The note with it: PC12 NGF-treated GFP-polyQ80 inclusion reduction.
Where [12] appears, read: measured here: epithelial PC-3E GFP cell survival.
[13] abbreviates: measured here: mesenchymal TEM4-18 mCherry cell survival.
The mark [14] stands for this setting: stronger effect = lower value, cell number ratio, induced over uninduced.
Setting [15] is: measured here: relative caspase fold change +Dox/-Dox.
Where [16] appears, read: measured here: total cells with miR-34 induction, stronger effect = lower value.
The mark [17] stands for this setting: measured here: total cells without miR-34 induction.

As a reminder, the inhibition is the drop in the measured response relative to a control, in per cent. What is called viability is a read-out of living cells in per cent, often relative to untreated cells. Regarding `Nc1ccn(C2O[C@H](CO)[C@@H](O)[C@@H]2O)c(=O)n1` (stereo partly drawn), the inhibition in assay [1] amounted to 26%. Besides, the score in assay [2] turned out to be 1.28. The compound also registered a rescue above control in assay [3] of 1.26. Further, in assay [4], the cytochrome c release ratio came to 1.03. In [5], this compound registered an inhibition of aggregation of 77.5%. Further, in [6], the glutamate uptake change was -13.5%. Further, the aggregation suppression score in assay [7] is 1.27. For the same compound, the parasite load remaining in assay [8] is 129% (inactive) and 95.7% (inactive). Further, the viability in assay [8] was 74% and 95.8%. Besides, in assay [9], the red/green cell ratio (normalised) was 1.61 (inactive). Besides, the normalised cell number came out at 0.27 in [9] (setting [12]) and 0.43 in assay [9] (setting [13]). Also, the fold change is 0.952 (inactive) in [10] (setting [14]) and 1.13 in [10] (setting [15]). Also, the cell count came to 1930 in assay [10] (setting [16]) and 2030 in assay [10] (setting [17]).

`CCCCCCCCCCCCC[N+](C)(C)Cc1ccccc1`: the inhibition in assay [1] was 73.1%. This compound also yielded a score in assay [2] of -0.05. For the same compound, the rescue above control in assay [3] is 0. Further, in assay [4], the cytochrome c release ratio came out at 5.81. The compound further returned an inhibition of aggregation in [5] of 25%. The glutamate uptake change in [6] turned out to be 18.1%. The aggregation suppression score in [7] was -0.017. Further, the parasite load remaining in [8] is 85.2% (inactive) and -0.62% (inactive). For the same compound, the viability in assay [8] was 75.6% and 58.8%. The red/green cell ratio (normalised) in assay [9] is 0.62 (inactive). Further, the normalised cell number in assay [9] (setting [12]) is 0.83; in [9] (setting [13]), 0.51. Moreover, the results for the fold change in [10] (setting [14]) and in assay [10] (setting [15]) were 0.898 (inactive) and 1.61, respectively. Further, the cell count amounted to 74.5 in assay [10] (setting [16]) and 83 in [10] (setting [17]).

As to `C[C@]12CCC3c4ccc(O)cc4CCC3C1CC[C@@H]2O` (stereo partly drawn), in assay [1], the inhibition came to 29.2%. The compound further showed a score in assay [2] of 0.39. Further, the rescue above control in assay [3] stood at 6.83. In addition, the cytochrome c release ratio in assay [4] stood at 1.24. In assay [5], this compound displayed an inhibition of aggregation of 47.9%. Further, the glutamate uptake change in [6] amounted to 35.2%. The compound also displayed an inclusion score in assay [11] of 2. The aggregation suppression score in [7] came out at 0.216. Besides, the parasite load remaining in [8] is 84% (inactive) and 56.6% (inactive). The viability in assay [8] is 74.3% and 92.5%. The red/green cell ratio (normalised) in [9] is 1.16 (inactive). For the same compound, the normalised cell number in assay [9] (setting [12]) turned out to be 1.32; in assay [9] (setting [13]), 1.53. Moreover, the results for the fold change in assay [10] (setting [14]) and in assay [10] (setting [15]) were 0.991 (inactive) and 1.49, respectively. In addition, the cell count was found to be 11000 in [10] (setting [16]) and 11100 in assay [10] (setting [17]).

Turning to `CC(=O)[C@H]1CCC2C3C[C@H](C)C4=CC(=O)CC[C@]4(C)C3[C@@H](O)C[C@@]21C` (stereo partly drawn), the inhibition in assay [1] was -9.54%. Besides, the score in assay [2] is 0.84. The rescue above control in assay [3] was 5.72. Further, in [4], the cytochrome c release ratio is 0.58. This compound yielded an inhibition of aggregation in [5] of 53.9%. Besides, the glutamate uptake change in assay [6] was determined as 24.3%. For the same compound, the aggregation suppression score in assay [7] came to 0.683. Moreover, the parasite load remaining in [8] is 75.8% (inactive) and 64.6% (inactive). Also, in [8], the viability was 70.5% and 91.2%. The red/green cell ratio (normalised) in assay [9] is 1.01 (inactive). Further, the normalised cell number in assay [9] (setting [12]) came to 1.12; in [9] (setting [13]), 1.13. For the same compound, the fold change was 0.946 (inactive) in assay [10] (setting [14]) and 2.37 in assay [10] (setting [15]). The cell count in assay [10] (setting [16]) is 8730; in assay [10] (setting [17]), 9220.

`C[C@@H]1CC2C3CCC4=CC(=O)C=C[C@]4(C)[C@@]3(F)[C@@H](O)C[C@]2(C)[C@@]1(O)C(=O)COP(=O)(O)O` (stereo partly drawn): in assay [1], the inhibition was -13.7%. The score in assay [2] turned out to be 2.71. The compound also had a rescue above control in assay [3] of -9.5. Besides, the cytochrome c release ratio in [4] worked out at 0.74. In addition, the inhibition of aggregation in assay [5] was 70.1%. The glutamate uptake change in assay [6] was found to be 6.45%. In addition, the inclusion score in assay [11] amounted to 2.5. This compound also came in with an aggregation suppression score in assay [7] of 1.87. Besides, the parasite load remaining in [8] is 113% (inactive) and 77.9% (inactive). The viability in assay [8] was 75.1% and 87%. Besides, in [9], the red/green cell ratio (normalised) was 1.5 (inactive). Also, the normalised cell number in [9] (setting [12]) turned out to be 1.11; in [9] (setting [13]) it was 1.67. Moreover, the fold change in [10] (setting [14]) was 0.847 (inactive); in assay [10] (setting [15]), 1.88. The cell count was determined as 7240 in assay [10] (setting [16]) and 8540 in [10] (setting [17]).

As to `CC1(C)C2CC[C@]3(C)C(C(=O)C=C4[C@@H]5C[C@@](C)(C(=O)O)CC[C@]5(C)CC[C@]43C)[C@@]2(C)CC[C@@H]1OC(=O)CCC(=O)O` (stereo partly drawn), the inhibition in assay [1] was determined as 59.3%. In addition, the score in assay [2] came out at 2.57. Further, the rescue above control in [3] is -3.48. In addition, the cytochrome c release ratio in assay [4] is 3.47. Besides, the inhibition of aggregation in assay [5] is 66.7%. Also, the glutamate uptake change in assay [6] was -2.75%. The same compound registered an aggregation suppression score in [7] of 1.68. Further, in [8], the parasite load remaining is 124% (inactive) and 24.9% (inactive). Besides, the viability in [8] was 99.6% and 85.2%. Further, the red/green cell ratio (normalised) in assay [9] is 0.99 (inactive). The normalised cell number in [9] (setting [12]) was 1.01; in assay [9] (setting [13]), 1. In addition, the fold change in [10] (setting [14]) was 0.887 (inactive); in assay [10] (setting [15]), 2.9. The cell count in [10] (setting [16]) was found to be 10800; in assay [10] (setting [17]), 12200.
